Compound activity (PubChem)
Rango-impB inh – qHTS Assay for Inhibitors of Rango (Ran-regulated importin-beta cargo) - Importin beta complex formation; Potency, µM (titrated, usually from 92.2 µM); Importin subunit beta-1 (Homo sapiens), Q14974; 340,000 compounds, 0.031% hits; Rango CFP/YFP FRET sensor + importin beta, 45 min; calls by dose curve; also: nearly all actives have a fitted effect of over 15% in size
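FRET biosensor Rango (snurportin 1 IBB between N-terminal EYFP and C-terminal Cerulean), 50 nM in PBS/1 mM DTT/0.02% Tween-20/0.1% BSA, preincubated 5 min RT with compound; 0.125 microM importin beta added, 45 min RT, CFP/YFP FRET ratio read.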
PLK1 PBD inh – qHTS for Inhibitors of PLK1-PDB (polo-like kinase 1 - polo-box domain): Primary Screen. 360,000 compounds, 2.8% hits. Potency, µM, actives largely listed as inhibitors. Serine/threonine-protein kinase PLK1 (Homo sapiens), P53350. Plk1 PBD binding of FITC phosphopeptide, fluorescence polarization; also: series mostly up to about 57 µM; nearly all actives have a fitted effect of over 65% in size
Rango release inh – qHTS Assay for Inhibitors of RanGTP induced Rango (Ran-regulated importin-beta cargo) - Importin beta complex dissociation; Potency, µM (highest dose often 46.1 µM); Biochemical FRET Rango-importin beta, RanGTP-induced dissociation; 340,000 compounds, 0.071% hits; calls by dose curve; also: nearly all actives have a fitted effect of over 45% in size
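Compounds sat 5 min at room temperature with 0.1 uM Rango biosensor plus 0.25 uM importin beta, then FRET pre-read. RanGTP-RCC1 (0.6 uM Ran, 2mM GTP, 0.2 uM RCC1) added for 45 min, and the CFP/YFP post-read measured blocked complex dissociation.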
VDR inhibitor – Inhibitors of the vitamin D receptor (VDR): qHTS. Vitamin D3 receptor (Homo sapiens), P11473. VDR-SRC2-3 peptide fluorescence polarization, 2 h. Potency, µM, actives largely listed as inhibitors. 400,000 compounds, 0.93% hits. AID 504847, 2011
Target sequence (P11473 whole entry, looked up): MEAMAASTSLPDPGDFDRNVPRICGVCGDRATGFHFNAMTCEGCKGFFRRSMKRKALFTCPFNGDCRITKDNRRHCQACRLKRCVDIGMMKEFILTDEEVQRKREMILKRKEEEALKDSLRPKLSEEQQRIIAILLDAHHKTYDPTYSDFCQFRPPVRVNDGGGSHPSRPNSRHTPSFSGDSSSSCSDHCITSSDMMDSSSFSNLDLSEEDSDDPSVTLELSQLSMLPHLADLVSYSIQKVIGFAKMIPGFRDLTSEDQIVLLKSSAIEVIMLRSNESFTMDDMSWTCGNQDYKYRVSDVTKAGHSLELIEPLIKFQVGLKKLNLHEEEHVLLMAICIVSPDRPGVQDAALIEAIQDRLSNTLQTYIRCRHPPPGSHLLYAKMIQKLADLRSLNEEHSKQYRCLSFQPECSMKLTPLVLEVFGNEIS
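After 23 nl compound addition and a short centrifugation, plates sat for 2 hours at ambient temperature; polarization of fluorescence then indicated loss of VDR binding to peptide SRC2-3.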
PI5P4Ka inh – qHTS for Inhibitors of phosphatidylinositol 5-phosphate 4-kinase (PI5P4K) | max response, % | PI5P4Kalpha enzyme, ADP-Glo luminescence, 60 min; active compounds read low | 330,000 compounds, 1.2% hits; active = max response of -50% or lower; inconclusive = between -30% and -50%; inactive = -30% or higher; also: value at the top dose of about 77 µM
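Compounds were pin-transferred onto PI5P4Kalpha and substrate in HEPES pH 7.4 buffer with EGTA, CHAPS and 5% DMSO. ATP (5 microM final) started the reaction, which ran 60 minutes at room temperature before ADP-Glo detection.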
GCN5L2 inh – qHTS Assay for Inhibitors of GCN5L2 | GCN5L2 HAT assay, ThioGlo1 CoA-SH fluorescence | Potency, µM (doses to about 58.9 µM), most hits filed as inhibitors | 390,000 compounds, 0.21% hits | AID 504327, 2011
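Preincubate 20nM GCN5L2 with compound 15 min, RT → add 50uM ThioGlo1 + 75uM H3(1-25) + 70uM acetyl-CoA → read fluorescence 0 and 20 min. Primary qHTS; fluorescent artifacts likely.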
Of the large screens only hits and unclear results are named; the others gave an inactive call. Sampled rows, rich in hits. Any-hit rate of the full collection: about 3.6%. Unless noted, calls follow the shape of the dose curve; as a rule, active = well fitted curve in the direction sought with a large enough effect; inconclusive = small, poorly fitted or top-dose-only effect, or another doubt; inactive = no such curve, though single readings can be large; an effect the other way counts as inactive or inconclusive.

CCOC(=O)c1c(N)sc2c1CCN(Cc1ccccc1)C2	VDR inhibitor 40µM (no result: Rango-impB inh, PLK1 PBD inh, Rango release inh, PI5P4Ka inh)
Cc1ccc2c(c1)C(c1ccncc1)=NNC(c1ccccc1)=N2	PLK1 PBD inh 21µM, VDR inhibitor inconclusive
O=C(CN1C(=O)COc2ccc(S(=O)(=O)N3CCOCC3)cc21)NCc1ccc(Cl)cc1	none (no result: Rango-impB inh, PLK1 PBD inh, Rango release inh, PI5P4Ka inh)
O=C(Nc1cccc(-n2cnnn2)c1)c1ccc(Cl)cc1Cl	PLK1 PBD inh 30µM
Cc1cccc(N2CCN(S(=O)(=O)c3ccc4c(c3)NC(=O)CO4)CC2)c1C	PLK1 PBD inh 27µM
Cc1ccc2c(CC(=O)N(Cc3ccc(N(C)C)cc3)Cc3ccco3)coc2c1C	none (no result: Rango-impB inh, PLK1 PBD inh, Rango release inh, PI5P4Ka inh)
CCc1ccc(OCCCSc2nc(-c3ccc(C(C)(C)C)cc3)nc3cc(=O)[nH]n23)cc1	GCN5L2 inh inconclusive (no result: Rango-impB inh, PLK1 PBD inh, Rango release inh, PI5P4Ka inh)
CCn1c(=O)cc(OCC(=O)NCCC(C)C)c2ccccc21	none
COc1cc(OC)cc(N2C(=O)N(Cc3ccc(C(C)(C)C)cc3)c3ccccc3S2(=O)=O)c1	none (no result: Rango-impB inh, PLK1 PBD inh, Rango release inh, PI5P4Ka inh)
CC(C)CCOc1ccc(Cn2c(=O)oc3ccccc32)cc1	none (no result: Rango-impB inh, PLK1 PBD inh, Rango release inh, PI5P4Ka inh)
Cc1ccc(S(=O)(=O)NCc2ccco2)cc1C(N)=O	PLK1 PBD inh 27µM, VDR inhibitor inconclusive
CCOC(=O)c1nc(Nc2cccc(C)c2)c2ccccc2n1	PLK1 PBD inh 21µM
COc1ccc(-n2nc3cc(C)c(NC(=O)c4ccc(-c5ccc(Br)cc5)o4)cc3n2)cc1	none (no result: Rango-impB inh, PLK1 PBD inh, Rango release inh, PI5P4Ka inh)
COc1cc(C2C(=O)N(C3CCCCC3)CC(=O)N2CCc2ccccc2)ccc1OC(C)C (stereo not drawn)	none (no result: Rango-impB inh, PLK1 PBD inh, Rango release inh, PI5P4Ka inh)
Nc1sc2c(c1C(=O)NC1CCS(=O)(=O)C1)CCC2 (stereo not drawn)	Rango-impB inh inconclusive, PLK1 PBD inh 17µM, Rango release inh inconclusive
O=[N+]([O-])c1cc(-c2ncccn2)c([N+](=O)[O-])s1	PLK1 PBD inh 2.7µM, VDR inhibitor 35µM, PI5P4Ka inh inconclusive
CCOc1ccc(CNC(=O)C2CCN(c3nc4ccccc4nc3C(F)(F)F)CC2)cc1OC	none (no result: Rango-impB inh, PLK1 PBD inh, Rango release inh, PI5P4Ka inh)
CSC1=NSC2=NC(=O)/C(=C/c3coc4ccc(O)cc4c3=O)C(=N)N12	Rango-impB inh inconclusive, PLK1 PBD inh inconclusive, Rango release inh inconclusive, VDR inhibitor inconclusive, PI5P4Ka inh -73.7
CC(C)Nc1nc(NC(C)C)nc(NS(=O)(=O)c2ccc(N)cc2)n1	none
Cc1oc2c(cc(NS(=O)(=O)c3ccc(F)cc3)c3ccccc32)c1C(=O)OCc1ccccc1	none (no result: Rango-impB inh, PLK1 PBD inh, Rango release inh, PI5P4Ka inh)
O=C(/C=C/c1ccccc1)c1ccc2ccccc2c1	VDR inhibitor inconclusive (no result: GCN5L2 inh)
CCOC(=O)C(NC(C)=O)(Nc1ccc(S(=O)(=O)Nc2ncccn2)cc1)C(F)(F)F (stereo not drawn)	PLK1 PBD inh 30µM, Rango release inh inconclusive, VDR inhibitor inconclusive
Cc1nc2nc(C)c(NS(=O)(=O)c3ccc(F)cc3)c(=O)n2[nH]1	none (no result: Rango-impB inh, PLK1 PBD inh, Rango release inh, PI5P4Ka inh)
CCOC(=O)c1c(NC(=O)Cc2ccccc2)sc2c1CCN(CC)C2	GCN5L2 inh inconclusive
c1nc(NCCN2CCOCC2)c2cc(-c3ccoc3)ccc2n1	VDR inhibitor 45µM (no result: Rango-impB inh, PLK1 PBD inh, Rango release inh, PI5P4Ka inh)
COc1ccc(OC)c(NC(=O)c2cnn(-c3ccc(C)cc3)c2C2CCNCC2)c1	none (no result: Rango-impB inh, PLK1 PBD inh, Rango release inh, PI5P4Ka inh)
COc1ccc(CN2C(=O)C(NC(=O)c3ccccc3C)(C(F)(F)F)N=C2c2ccccc2)cc1 (stereo not drawn)	none (no result: Rango-impB inh, PLK1 PBD inh, Rango release inh, PI5P4Ka inh)
CCCCOc1ccc(C(=O)NCC(=O)OC2CCOC2=O)cc1 (stereo not drawn)	PLK1 PBD inh inconclusive (no result: GCN5L2 inh)
C=C[C@@H]1[C@@H](C)[C@H](C)C(=O)C([C@H](O)C(C)C)[C@@H]1C (stereo partly drawn)	none (no result: Rango-impB inh, PLK1 PBD inh, Rango release inh, PI5P4Ka inh, GCN5L2 inh)
COc1ccc(C2CC(=O)c3cc(-c4nc(-c5cccc([N+](=O)[O-])c5)cs4)c(=O)n(-c4ccc(C)c(C)c4)c3C2)cc1 (stereo not drawn)	none (no result: Rango-impB inh, PLK1 PBD inh, Rango release inh, PI5P4Ka inh)
CC(C)COc1ccc(-c2nn(-c3ccccc3)cc2/C=C2/SC(=S)N(CC(=O)O)C2=O)cc1	PLK1 PBD inh 21.2µM, GCN5L2 inh inconclusive
COc1cccc2cc3c(=O)n(-c4ccccc4)nc-3oc12	PLK1 PBD inh 30µM
Cc1cc(C)n(CC(C)NC(=O)c2cc(COc3c(F)cccc3F)on2)n1 (stereo not drawn)	PLK1 PBD inh 19µM, VDR inhibitor inconclusive
CC(C)Cn1c(N)c(C(=O)COC(=O)C2CCCCC2)c(=O)n(C)c1=O	PLK1 PBD inh 24µM, VDR inhibitor inconclusive
COc1ccc(CCNC(=O)c2nc(SCc3ccccc3F)ncc2Cl)cc1OC	none (no result: Rango-impB inh, PLK1 PBD inh, Rango release inh, PI5P4Ka inh)
O=C(O)c1cccc(N2C(=O)C3CC=CCC3C2=O)c1 (stereo not drawn)	none (no result: PI5P4Ka inh)
CCCc1c(C)nc2ccccc2c1SCCC#N	PLK1 PBD inh 21µM
CS(=O)(=O)Nc1cccc(-c2ccc3ncnc(N4CCOCC4)c3c2)c1	VDR inhibitor 45µM, GCN5L2 inh inconclusive (no result: Rango-impB inh, PLK1 PBD inh, Rango release inh, PI5P4Ka inh)
O=C(NCCCN1CCN(c2ccccc2F)CC1)c1sc2ncccc2c1-n1cccc1	none (no result: Rango-impB inh, PLK1 PBD inh, Rango release inh, PI5P4Ka inh)
